# CRE Fsk mod: Cell signaling CRE-BLA (Fsk stim). AID 662, 2007. actives 2.5% (n = 71,000). Potency, µM (highest dose often 38.2 µM), for the others: at the highest dose activity change, negative = inhibition, hits mostly activators. CHO CRE-bla reporter (cAMP response element driving beta-lactamase), forskolin EC10, beta-lactamase ratio; active means well fitted activation curve with a large enough effect in the signal ratio, with a control signal flat, not every such curve was filed as active; inconclusive means small, poorly fitted or top-dose-only effect, or effect the other way, or a change in a side signal; the % refers to the signal ratio; further: % of control where 0% means no effect
#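 The 460nm/530nm emission ratio after CCF4 loading defined %Activity, from which AC50 values were obtained. CRE-bla CHO cells received compound dilution series together with an EC10 level of NKH 477 for 3 hours at 37 degrees Celsius.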
# p53ts 39C kill: qHTS Screen for Compounds that Selectively Target Cancer Cells with p53 Mutations: Cytotoxicity of p53ts Cells at the Nonpermissive Temperature; H1299-p53A138V viability at 39C, ATP luminescence, 24 h; Potency, µM (doses to about 46.1 µM), without a hit: at the highest dose activity change, negative = cell killing, actives largely listed as cytotoxic; actives 1.5% (n = 130,000); further: on the % scale 0 is the no-effect control and ±100 the full control effect; nearly all actives have a fitted effect of over 55% in size
# IkB signaling: IkB Signaling. Potency, µM (highest dose often 57.1 µM), for the others: top-dose IkBa stabilization activation. ABC-DLBCL IkBa-CBG/CBR dual luciferase ratio, 4 h; response scale: scaled: untreated 0%, proteasome inhibitor 100%. AID 445, 2006. actives 0.04% (n = 110,000); active means well fitted curve in the direction sought with a large enough effect in the signal ratio, not every such curve was filed as active; inconclusive means small, poorly fitted or top-dose-only effect, or a change in a side signal; the % refers to the signal ratio;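 further: the direction sought is a rising ratio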
#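 Luminescence ratio of IκBα-fused green versus native red beetle luciferase in OCI-Ly3 cells, 4 h post-doxycycline with compound; red signal alone, scaled from basal (0%) to zero light (-100%), flagged nonspecific or cytotoxic effects.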
# p53ts 32C tox: qHTS Screen for Compounds that Selectively Target Cancer Cells with p53 Mutations: Cytotoxicity of p53ts Cells at the Permissive Temperature; Potency, µM (doses to about 46.1 µM), for inactives: top-dose activity change, negative = cytotoxicity, actives largely listed as cytotoxic; H1299-p53A138V at 32C, ATP luminescence viability, 24 h; actives 0.93% (n = 130,000);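 further: 0% = DMSO and -100% = full killing by reference compound; nearly all actives have a fitted effect of over 55% in size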
#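 ATP-content luminescence (ATPlite) read-out after 24 h compound exposure at 32C in H1299-p53A138V cells (600/well). Tested up to 46 uM. Normalized to DMSO (0%) and 100 uM tamoxifen (100% killing); Hill-fit AC50.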
# Imprint erasure: qHTS Assay for Compounds that Induce Erasure of Genomic Imprints; Potency, µM (series often up to 60.7 µM), without a hit: at the highest dose activity change, positive = activation, hits mostly activators; mouse ES Peg3-LacZ reporter, beta-gal luminescence, 40 h; actives 0.02% (n = 110,000)
#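 Readout: BetaGlo luminescence (5 min, room temp) for LacZ from the normally silent maternal Peg3 allele in female Peg3LacZ-Neo ES cells. Cells 300/well, 40 h, 37C, 5% CO2. Data normalized per plate to negative controls.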
# Starred values were filed as active, the others as inactive; ? = inconclusive; nt = not tested or not shown; ! = not active in a repeat; [ ] = remark or other dose. Only some compounds are listed: those with a hit (about 3% of all), similar ones and a draw of the others. Unless noted, the call rests on the fitted dose curve; in most records, active means well fitted curve in the direction sought with a large enough effect; inconclusive means small, poorly fitted or top-dose-only effect, or another doubt; inactive means no such curve, though single readings can be large; an effect the other way counts as inactive or inconclusive. Potency means the concentration at half of the fitted maximal effect.
SMILES,CRE Fsk mod,p53ts 39C kill,IkB signaling,p53ts 32C tox,Imprint erasure
CCOC(=O)C1CCCN(c2nc3c(S(=O)(=O)c4ccc(C)c(C)c4)nnn3c3ccc(Cl)cc23)C1 (centres undefined),nt,-7%,-2%,1%,14%[10.9 µM]
CCNc1ncc2ncc(=O)n(Cc3cccs3)c2n1,?,1%,0%[11.4 µM],20%,-12%
Cc1ccc2c(CNCCc3ccco3)c(C(=O)O)n(Cc3ccc(F)cc3)c2c1,nt,-22%,0%,0%,-19%[10.9 µM]
COc1ccc2nc(N(Cc3cccnc3)C(=O)c3ccc(Cl)cc3)sc2c1,nt,-20%,0%,-19%,9%[10.9 µM]
COc1ccc(OCc2cccc(C(=O)O)c2)cc1,-11%,5µM*,?,6.3µM*,-90%
CCOC(=O)c1c(-c2ccccc2)oc2ccc(O)c(CN3CCOCC3)c12,22%,-4%,?,5%,-13%
CC(=O)c1cc2c(cc1NC(=O)c1cc(C)nn1-c1ccccc1)OCO2,7.9µM*,6%,-3%,4%,-16%
O=C(Nc1nc2c(s1)C(=O)CCC2)c1ccccc1,5%,16µM*,?,13µM*,-93%
Cc1cc(Cl)ccc1OCC(=O)N(Cc1ccc(N(C)C)cc1)CC1CCCO1 (centres undefined),nt,-27%,?,20%,-10%[10.9 µM]
CCOC(=O)c1oc2ccccc2c1NC(=O)c1cc(OC)cc(OC)c1,10µM*,-18%,5%,-14%,-6%
COc1ccc(OC)c(NC(=O)c2nc(S(=O)(=O)Cc3ccc(F)cc3)ncc2Cl)c1,nt,10µM*,-2%,?,-35%[10.9 µM]
Cc1ccc(NC(=O)c2oc3ccccc3c2NC(=O)C23CC4CC(CC(C4)C2)C3)cc1,nt,-4%,?,2%,14%[10.9 µM]
Cc1nn2c(=O)cc(COC(=O)c3ccc(NC(=O)COc4ccc(Cl)cc4)cc3)nc2s1,nt,10%,?,1%,-7%[10.9 µM]
O=c1[nH]ncc2ccccc12,-8%,2%,?,6%[1.84 µM],-3%
CC1=C(c2ccc(C(C)C)cc2)S(=O)(=O)N=C1N1CCC(C(=O)Nc2ccc(C)cc2)CC1,nt,13µM*,2%,?,-22%[10.9 µM]
CCCn1c(=O)c2[nH]c(-c3ccccc3)nc2n(CCC)c1=O,0.2µM*,-8%,0%,-13%,3%
Cc1ccc(Cn2c(C)c(CNCc3ccccc3F)c(C(=O)O)c2C)cc1,nt,0%,1%,5%,5%[10.9 µM]
Cc1ccc(NC(=O)Cn2ncn3c(cc4ccccc43)c2=O)cc1F,nt,-29%,0%,-8%,-7%[10.9 µM]
CC1=Nc2cc(C(=O)NCCc3ccc(Cl)cc3)ccc2Sc2c(C)ccc(C)c21,nt,?,2%,4%,-24%[10.9 µM]
O=C(CSc1nnc(NC(=O)c2ccco2)s1)NC1CCCCC1,-8%,-15%,?,4%,-12%
CC(=O)c1cccc(NC(=O)c2cc3ccccn3n2)c1,-7%,13µM*,?,13µM*,-72%
CCOc1ccccc1N(CC)C(=O)c1cc2c(=O)n(CC)c3ccccc3c2s1,nt,24%,?,36%,-13%[10.9 µM]
O=C(NCCCN1CCN(c2cccc(Cl)c2)CC1)c1cnn(-c2ccc(F)cc2)c1-n1cccc1,nt,2.5µM*,3%,?,-10%[10.9 µM]
O=C(Nc1sc2c(c1C(=O)O)CCCCC2)c1ccco1,6%,13µM*,?,13µM*,-94%
CC1CCCCN1CCNC(=O)c1ccc(Cn2c(SCc3ccccc3)nc3cccnc32)cc1 (centres undefined),nt,10µM*,?,10µM*,-14%[10.9 µM]
Cc1cc(C(=O)Cn2nnc3ccccc3c2=O)c(C)n1Cc1cccs1,-9%,13µM*,?,16µM*,-30%
CCCC(=O)Nc1nc2ccc(OCC)cc2s1,6%,-15%,2%,-24%,-30%
CC(C)(C)NC(=O)NC(=O)COc1ccccc1C#N,12%,13µM*,?,13µM*,-69%
O=c1[nH]c2ccccc2c2nc3ccccn3c12,10µM*,?,-4%,?,-76%
CCOC(=O)c1oc2cccc(O)c2c1CN1CCOCC1,13µM*,6%,-3%,2%,-5%

# Assay outcomes from PubChem BioAssay.
